Reference: the supplement of paper PMC10849652
About 7,900 targets were measured; listed, in parts, are those with a hit and a random draw of the rest. About 0.6% of all pairs of compound and target were hits. Unmarked numbers belong to inactive results.

What was measured:
Assay in all cases: log2 fold change, soluble protein after heating vs DMSO (PISA); higher = thermal stabilisation; K562 cells, 10 uM, 30 min; active = over 0.2 and 3.5 SD of the protein, either way, in both replicates (recomputed)
[1] = compound: CC1=C(C=C(C=C1)NC(=O)C2=CC(=CC=C2)C(C)(C)C#N)NC3=CC4=C(C=C3)N=CN(C4=O)C
How it was run: (§1)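 Values are thermal stability changes relative to control samples and are taken from duplicates. They are stated as log2 fold changes. Before quantification by TMTpro 16plex LC-MS/MS with equalised channel sums, K562 cells at 2×10^6 cells/mL were treated with 10 μM compound for 30 min, heated in aliquots for 3 min across 48°C-58°C, pooled, extracted in PBS with 0.5% NP-40 at 4°C, and centrifuged at 21,000xg for 90 min to give the soluble supernatant.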

[2] = compound: CC1=C(C=C(C=C1)NC(=O)C2=CC(=CC=C2)N(C)C)NC(=O)C3=CC=C(C=C3)O
How it was run: as §1

[3] = compound: CC1=CC=C(C=C1)SC2=C3C=C(SC3=CN=C2)C(=O)N
How it was run: as §1

[4] = compound: CC1=NC(=CC=C1)C2=C(N=C(N2)C(C)(C)C)C3=CC4=NC=CN=C4C=C3
How it was run: as §1

Nexturastat A = compound: CCCCN(Cc1ccc(C(=O)NO)cc1)C(=O)Nc1ccccc1 [Nexturastat A]
How it was run: as §1

vemurafenib = compound: CCCS(=O)(=O)Nc1ccc(F)c(C(=O)c2c[nH]c3ncc(-c4ccc(Cl)cc4)cc23)c1F [vemurafenib]
How it was run: as §1

[5] = compound: CCCS(=O)(=O)Nc1ccc(F)c(C(=O)c2c[nH]c3ncc(Cl)cc23)c1F
How it was run: as §1

givinostat = compound: CCN(CC)Cc1ccc2cc(COC(=O)Nc3ccc(C(=O)NO)cc3)ccc2c1 [givinostat]
How it was run: as §1

barasertib = compound: CCN(CCCOc1ccc2c(Nc3cc(CC(=O)Nc4cccc(F)c4)[nH]n3)ncnc2c1)CCOP(=O)(O)O [barasertib]
How it was run: as §1

[6] = compound: CC[C@@H]1C(=O)N(C)c2cnc(Nc3ccc(C(=O)NC4CCN(C)CC4)cc3OC)nc2N1C1CCCC1
How it was run: as §1

volasertib = compound: CC[C@@H]1C(=O)N(C)c2cnc(Nc3ccc(C(=O)N[C@H]4CC[C@H](N5CCN(CC6CC6)CC5)CC4)cc3OC)nc2N1C(C)C [volasertib]
How it was run: as §1

epoxomicin = compound: CC[C@H](C)[C@@H](C(=O)N[C@@H]([C@@H](C)O)C(=O)N[C@@H](CC(C)C)C(=O)[C@]1(CO1)C)NC(=O)[C@H]([C@@H](C)CC)N(C)C(=O)C [epoxomicin]
How it was run: as §1

[7] = compound: CCn1c(C(=O)N(C2CC2)C2CC2)cc2c3c(ncn3C)c(Nc3cc(C)n(C)n3)nc21
How it was run: as §1

[8] = compound: CCn1cc(-c2ccnc3[nH]c(-c4cccc(CN(C)C)c4)cc23)c(-c2ccc(NC(=O)N(C)C)cc2)n1
How it was run: as §1

[9] = compound: CN(C)CC(=O)Nc1ccc2[nH]c(=O)c3ccccc3c2c1
How it was run: as §1

rosiglitazone = compound: CN(CCOC1=CC=C(C=C1)C[C@H]2C(=O)NC(=O)S2)C3=CC=CC=N3 (racemic) [rosiglitazone]
How it was run: as §1

[10] = compound: CN1C2=C(C3=C1C(=O)N(N=C3)CC4=CC(=CC=C4)N)SC(=C2)S(=O)C
How it was run: as §1

[11] = compound: CN1CCC(CNc2ccc3ncc(-c4cccc(OC(F)(F)F)c4)n3n2)CC1
How it was run: as §1

[12] = compound: CCCc1cc(C)[nH]c(=O)c1CNC(=O)c1cc(-c2ccnc(N3CCN(C)CC3)c2)cc2c1cnn2C(C)C
How it was run: as §1

[13] = compound: CC[C@H](C)N1C=C(C2=C(C=C(C=C21)C3=CN=C(C=C3)N4CCNCC4)C(=O)NCC5=C(C=C(NC5=O)C)C)C
How it was run: as §1

Sequence of UniProt Q9BX63 (Q9BX63 whole entry, looked up): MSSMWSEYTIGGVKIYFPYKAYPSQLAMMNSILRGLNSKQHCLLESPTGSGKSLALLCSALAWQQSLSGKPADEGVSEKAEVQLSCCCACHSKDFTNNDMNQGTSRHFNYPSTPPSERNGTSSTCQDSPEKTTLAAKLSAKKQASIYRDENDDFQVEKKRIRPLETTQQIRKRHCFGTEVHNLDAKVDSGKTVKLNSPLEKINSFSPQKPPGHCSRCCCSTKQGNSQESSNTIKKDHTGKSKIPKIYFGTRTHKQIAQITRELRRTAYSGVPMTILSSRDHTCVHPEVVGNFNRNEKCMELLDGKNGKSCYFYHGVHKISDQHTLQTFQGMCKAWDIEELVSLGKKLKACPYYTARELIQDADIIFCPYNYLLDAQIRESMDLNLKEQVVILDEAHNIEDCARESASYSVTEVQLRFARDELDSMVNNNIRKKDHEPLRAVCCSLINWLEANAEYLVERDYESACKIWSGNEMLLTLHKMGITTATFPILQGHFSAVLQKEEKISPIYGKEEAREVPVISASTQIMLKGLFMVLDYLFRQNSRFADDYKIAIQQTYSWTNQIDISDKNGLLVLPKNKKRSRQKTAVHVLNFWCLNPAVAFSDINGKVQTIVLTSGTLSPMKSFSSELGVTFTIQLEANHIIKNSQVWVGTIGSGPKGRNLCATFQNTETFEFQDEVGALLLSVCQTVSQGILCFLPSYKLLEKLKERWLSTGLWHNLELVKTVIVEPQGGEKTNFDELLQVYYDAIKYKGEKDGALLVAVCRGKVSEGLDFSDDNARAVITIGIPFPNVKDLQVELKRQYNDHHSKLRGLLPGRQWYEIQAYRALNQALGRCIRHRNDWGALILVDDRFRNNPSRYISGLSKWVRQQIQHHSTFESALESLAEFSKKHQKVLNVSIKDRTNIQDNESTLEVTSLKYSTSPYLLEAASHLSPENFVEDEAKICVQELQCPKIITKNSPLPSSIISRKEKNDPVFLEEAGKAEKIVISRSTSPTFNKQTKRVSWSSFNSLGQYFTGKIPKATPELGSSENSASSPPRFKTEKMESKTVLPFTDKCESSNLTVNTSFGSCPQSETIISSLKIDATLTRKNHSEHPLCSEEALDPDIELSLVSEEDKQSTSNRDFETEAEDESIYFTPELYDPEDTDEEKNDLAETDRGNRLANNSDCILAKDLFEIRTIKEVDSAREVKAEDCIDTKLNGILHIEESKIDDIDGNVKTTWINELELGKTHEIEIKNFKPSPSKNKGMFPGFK
Sequence of UniProt Q96P47 (Q96P47 whole entry, looked up): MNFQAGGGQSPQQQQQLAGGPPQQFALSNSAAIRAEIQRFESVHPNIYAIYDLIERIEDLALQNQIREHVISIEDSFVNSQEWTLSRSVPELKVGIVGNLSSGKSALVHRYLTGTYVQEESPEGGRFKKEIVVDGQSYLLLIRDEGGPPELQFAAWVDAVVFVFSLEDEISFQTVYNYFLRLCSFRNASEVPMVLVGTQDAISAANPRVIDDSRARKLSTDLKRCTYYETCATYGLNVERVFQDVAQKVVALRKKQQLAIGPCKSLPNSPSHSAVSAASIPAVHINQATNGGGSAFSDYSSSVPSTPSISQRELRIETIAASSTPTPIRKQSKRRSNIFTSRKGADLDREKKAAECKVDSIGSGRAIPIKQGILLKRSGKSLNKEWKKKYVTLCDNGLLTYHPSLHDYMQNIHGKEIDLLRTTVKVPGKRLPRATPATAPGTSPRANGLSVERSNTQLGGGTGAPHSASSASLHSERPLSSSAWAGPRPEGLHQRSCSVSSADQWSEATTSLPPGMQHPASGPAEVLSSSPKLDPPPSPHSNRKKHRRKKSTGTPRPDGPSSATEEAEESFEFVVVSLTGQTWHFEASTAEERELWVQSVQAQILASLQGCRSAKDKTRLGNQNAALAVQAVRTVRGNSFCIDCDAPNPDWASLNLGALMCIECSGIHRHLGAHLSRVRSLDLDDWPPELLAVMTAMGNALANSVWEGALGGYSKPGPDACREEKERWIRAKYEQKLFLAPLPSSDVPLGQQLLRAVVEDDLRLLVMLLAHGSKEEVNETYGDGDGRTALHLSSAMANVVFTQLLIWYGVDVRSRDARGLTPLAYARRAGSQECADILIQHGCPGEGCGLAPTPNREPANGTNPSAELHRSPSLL
Sequence of UniProt P55957 (P55957 whole entry, looked up): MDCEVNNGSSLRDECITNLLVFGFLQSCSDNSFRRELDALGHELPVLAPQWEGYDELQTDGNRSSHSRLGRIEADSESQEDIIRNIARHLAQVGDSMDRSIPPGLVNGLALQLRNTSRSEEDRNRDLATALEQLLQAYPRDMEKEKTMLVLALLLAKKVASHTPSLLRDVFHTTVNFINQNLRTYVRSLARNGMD
Sequence of UniProt P02749 (P02749 whole entry, looked up): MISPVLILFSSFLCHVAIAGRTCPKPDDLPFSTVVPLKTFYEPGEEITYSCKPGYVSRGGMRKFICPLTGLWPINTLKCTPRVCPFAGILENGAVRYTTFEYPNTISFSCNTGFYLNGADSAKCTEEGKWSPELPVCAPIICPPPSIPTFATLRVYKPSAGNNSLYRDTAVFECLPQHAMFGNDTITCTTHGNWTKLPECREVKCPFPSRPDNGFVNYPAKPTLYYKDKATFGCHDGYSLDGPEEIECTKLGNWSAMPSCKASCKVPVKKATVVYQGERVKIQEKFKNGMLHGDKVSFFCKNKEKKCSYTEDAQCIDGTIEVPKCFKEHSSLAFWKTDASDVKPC
Sequence of UniProt P54922 (P54922 whole entry, looked up): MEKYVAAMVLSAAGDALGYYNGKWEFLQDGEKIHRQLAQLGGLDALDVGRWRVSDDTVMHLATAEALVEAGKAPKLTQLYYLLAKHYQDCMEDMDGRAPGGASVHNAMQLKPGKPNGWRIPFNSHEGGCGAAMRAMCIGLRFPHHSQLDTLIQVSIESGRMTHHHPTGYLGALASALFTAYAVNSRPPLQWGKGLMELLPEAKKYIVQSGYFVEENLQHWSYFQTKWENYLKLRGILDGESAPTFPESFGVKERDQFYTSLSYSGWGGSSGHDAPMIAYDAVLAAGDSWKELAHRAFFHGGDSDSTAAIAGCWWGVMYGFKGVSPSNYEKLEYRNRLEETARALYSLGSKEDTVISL
Sequence of UniProt Q9NX38 (Q9NX38 whole entry, looked up): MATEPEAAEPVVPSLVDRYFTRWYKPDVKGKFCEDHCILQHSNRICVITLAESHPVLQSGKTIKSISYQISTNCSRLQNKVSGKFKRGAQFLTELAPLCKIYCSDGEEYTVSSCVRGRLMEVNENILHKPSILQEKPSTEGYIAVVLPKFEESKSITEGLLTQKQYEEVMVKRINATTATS
Sequence of UniProt P17544 (P17544 whole entry, looked up): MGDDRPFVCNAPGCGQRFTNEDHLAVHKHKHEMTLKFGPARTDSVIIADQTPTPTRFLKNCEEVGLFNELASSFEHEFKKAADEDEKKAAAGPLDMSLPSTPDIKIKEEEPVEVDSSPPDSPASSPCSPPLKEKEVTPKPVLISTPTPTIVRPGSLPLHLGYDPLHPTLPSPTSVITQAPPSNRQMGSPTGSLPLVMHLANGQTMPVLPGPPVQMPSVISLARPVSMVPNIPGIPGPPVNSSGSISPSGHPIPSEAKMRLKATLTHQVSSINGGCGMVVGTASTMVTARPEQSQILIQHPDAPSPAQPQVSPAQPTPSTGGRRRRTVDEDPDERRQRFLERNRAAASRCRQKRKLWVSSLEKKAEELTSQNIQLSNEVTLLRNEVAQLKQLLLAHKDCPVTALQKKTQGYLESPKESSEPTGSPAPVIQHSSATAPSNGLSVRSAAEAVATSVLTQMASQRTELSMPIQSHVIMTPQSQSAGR
Sequence of UniProt Q13895 (Q13895 whole entry, looked up): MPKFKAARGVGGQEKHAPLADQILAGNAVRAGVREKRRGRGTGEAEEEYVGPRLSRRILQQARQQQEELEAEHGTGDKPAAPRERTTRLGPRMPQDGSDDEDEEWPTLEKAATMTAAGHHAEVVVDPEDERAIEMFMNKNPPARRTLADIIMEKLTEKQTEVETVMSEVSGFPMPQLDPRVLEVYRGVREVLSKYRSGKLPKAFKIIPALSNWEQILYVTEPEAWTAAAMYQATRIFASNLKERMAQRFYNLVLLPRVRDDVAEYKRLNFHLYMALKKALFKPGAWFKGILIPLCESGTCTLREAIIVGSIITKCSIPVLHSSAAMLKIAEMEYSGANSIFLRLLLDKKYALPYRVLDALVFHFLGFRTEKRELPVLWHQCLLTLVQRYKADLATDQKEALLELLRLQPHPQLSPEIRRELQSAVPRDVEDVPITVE
Sequence of UniProt O95870 (O95870 whole entry, looked up): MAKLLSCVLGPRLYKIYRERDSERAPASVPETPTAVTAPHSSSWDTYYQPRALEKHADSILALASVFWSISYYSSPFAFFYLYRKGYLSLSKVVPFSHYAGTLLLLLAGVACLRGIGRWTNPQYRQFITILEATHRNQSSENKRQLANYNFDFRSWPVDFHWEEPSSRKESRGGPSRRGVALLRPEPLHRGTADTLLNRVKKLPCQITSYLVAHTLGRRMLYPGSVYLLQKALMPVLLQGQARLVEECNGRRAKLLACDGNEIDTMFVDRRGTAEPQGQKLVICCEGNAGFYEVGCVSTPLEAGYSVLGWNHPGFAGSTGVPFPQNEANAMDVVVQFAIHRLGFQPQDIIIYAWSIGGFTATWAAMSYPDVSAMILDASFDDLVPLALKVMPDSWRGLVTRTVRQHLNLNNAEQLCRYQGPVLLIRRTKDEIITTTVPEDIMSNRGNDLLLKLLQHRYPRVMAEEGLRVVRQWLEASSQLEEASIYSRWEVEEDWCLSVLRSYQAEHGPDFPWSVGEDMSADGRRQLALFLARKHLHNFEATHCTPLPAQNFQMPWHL

Row | Target | log2 fold change [1] | log2 fold change [2] | log2 fold change [3] | log2 fold change [4] | log2 fold change (Nexturastat A) | log2 fold change (vemurafenib) | log2 fold change [5] | log2 fold change (givinostat) | log2 fold change (barasertib) | log2 fold change [6] | log2 fold change (volasertib) | log2 fold change (epoxomicin) | log2 fold change [7] | log2 fold change [8] | log2 fold change [9] | log2 fold change (rosiglitazone) | log2 fold change [10] | log2 fold change [11] | log2 fold change [12] | log2 fold change [13]
1 | BRD8 isoform 2 (UniProt Q9H0E9) | -0.013 | -0.333 | -0.044 | -0.023 | -0.023 | 0.183 | 0.06 | -0.126 | -0.039 | 0.036 | 0.025 | -0.105 | -0.045 | 0.219 | 0.432 (active) | -0.018 | 0.087 | -0.327 |  | 
2 | ATF7 isoform 6 (UniProt P17544) | 0.465 | -0.163 | -0.155 | -0.085 | -0.042 | 0.045 | 0.239 | -0.131 | -0.033 |  | -0.014 | -0.028 | 0.007 |  | 0.03 | -0.011 | -0.06 |  | -0.032 | 0.041
3 | ADPRH (UniProt P54922) | 0.014 | -0.008 | -0.002 | -0.134 | 0.015 | 0.071 | -0.037 | 0.025 | -0.036 |  | 0.108 | -0.04 | -0.067 | 0.097 | 0.1 | 0.141 |  | -0.313 | -0.005 | 0.036
4 | ATP7B (UniProt P35670) | -0.005 | -0.113 | 0.028 | 0.032 | -0.013 | -0.001 | 0.032 | -0.005 | -0.02 | -0.03 | -0.043 | 0.103 | 0.061 | -0.031 | 0.024 | 0.069 | 0.034 | 0.009 | 0.036 | 0.06
5 | AFG1L (UniProt Q8WV93) | 0.036 | 0.037 | 0.042 | 0.015 | -0.122 | 0.115 | 0.041 | 0.013 | 0.01 | 0.047 | -0.223 | 0.035 | 0.017 |  | 0.063 | 0.021 | -0.122 |  | -0.018 | 0.207
6 | ABHD16A (UniProt O95870) | 0.01 | -0.084 | -0.051 | -0.057 | 0.118 | -0.001 | -0.036 | 0.037 | 0.008 | 0.134 | 0.079 | -0.008 | -0.092 | -0.09 | -0.018 | -0.003 | -0.076 | 0.283 | 0.09 | -0.01
7 | ABITRAM (UniProt Q9NX38) | 0.011 | -0.036 | 0.062 | 0.027 | -0.114 | 0 | 0.095 |  | 0.03 | 0.033 | -0.11 | 0.055 |  | 0.137 | 0.051 | 0.139 | -0.034 | -0.093 | -0.252 | 0.088
8 | BRIP1 (UniProt Q9BX63) | -0.049 | -0.007 | -0.009 | -0.03 | 0.23 | 0.184 | 0.045 | 0.004 | -0.162 | -0.067 | 0.008 | -0.008 | -0.16 | -0.122 | -0.068 | 0.044 | 0.041 | -0.084 |  | -0.004
9 | ANK2 (UniProt Q01484) | -0.11 | -0.031 | 0.019 | 0.026 |  | -0.026 | 0.012 | -0.047 | 0.031 | 0.049 | -0.071 |  | -0.1 | 0.122 | -0.018 | 0.03 | -0.128 | -0.223 | 0.053 | -0.003
10 | APOH (UniProt P02749) | -0.346 | 0.265 | 0.055 | 0.192 |  | 0.225 | -0.063 | 0.046 | -0.203 | -0.397 | -0.443 |  | -0.171 | 0.078 | -0.141 | -0.048 | 0.48 | 0.077 | -0.611 | -0.167
11 | ASS1 (UniProt P00966) | -0.073 | -0.015 | -0.06 |  | 0.023 | -0.042 | 0.003 | 0.031 | -0.063 | 0.02 | 0.024 | 0.025 | -0.024 | 0.04 | -0.072 | 0.071 | 0.025 | -0.005 | 0.004 | 0.412
12 | ARHGAP4 isoform 2 (UniProt P98171) | -0.14 | 0.039 | -0.08 |  |  | 0.047 | -0.049 | 0.034 | -0.466 | -0.044 | -0.112 |  | -0.048 |  | 0.036 | 0.293 | 0.757 (active) |  | -0.194 | 0.048
13 | AGAP3 isoform 4 (UniProt Q96P47) | 0.037 | 0.071 | -0.039 | -0.081 | 0.252 |  | -0.022 | 0.113 | 0.199 | 0.154 | -0.038 | 0.034 | 0.019 |  |  | 0.162 |  |  | 0.089 | 0.105
14 | BID isoform 2 (UniProt P55957) | -0.054 | -0.02 | 0.029 | 0.012 | -0.056 | 0.117 | 0.001 | -0.001 | -0.01 | 0.013 | -0.196 | -0.036 | -0.022 | 0.045 | 0.042 | 0.001 | -0.068 | -0.048 | 0.016 | -0.022
15 | BRD4 (UniProt O60885) | 0.245 | -0.272 | 0.071 |  | -0.451 (active) | 0.046 | -0.003 | -0.252 | 0.021 | 1.89 (active) | 2.02 (active) | 0.136 | -0.016 | 0.597 (active) | 0.169 | -0.01 | -0.09 | -0.062 | 0.017 | -0.007
16 | AASDH (UniProt Q4L235) | -0.001 | 0.024 | -0.043 | -0.056 | 0.179 | 0.094 | 0.103 | 0.033 | 0.09 |  | -0.445 (active) | 0.028 | -0.018 | 0.149 | 0.189 | -0.044 | -0.019 | 0.004 | 0.149 | 0.141
17 | BYSL (UniProt Q13895) | 0.04 | -0.042 | -0.01 | 0.016 | 0.14 | 0.079 | 0.032 | 0.167 | 0.014 | -0.009 | -0.113 | 0.118 | -0.077 | 0.053 | 0.079 | 0.045 | 0.09 | 0.053 | -0.024 | 0.072
